Assay outcomes as filed in PubChem.
D1 antagonist: Antagonist of Human D 1 Dopamine Receptor: qHTS; D(1A) dopamine receptor (Homo sapiens), P21728; HEK293 TREx D1 cells, calcium flux, dopamine EC80; hits give low values; activity change, negative = inhibition, % at 10 µM; hit rate 3.2% among 360,000; in the data active = activity change below about -30%
Target sequence (P21728 whole entry, looked up): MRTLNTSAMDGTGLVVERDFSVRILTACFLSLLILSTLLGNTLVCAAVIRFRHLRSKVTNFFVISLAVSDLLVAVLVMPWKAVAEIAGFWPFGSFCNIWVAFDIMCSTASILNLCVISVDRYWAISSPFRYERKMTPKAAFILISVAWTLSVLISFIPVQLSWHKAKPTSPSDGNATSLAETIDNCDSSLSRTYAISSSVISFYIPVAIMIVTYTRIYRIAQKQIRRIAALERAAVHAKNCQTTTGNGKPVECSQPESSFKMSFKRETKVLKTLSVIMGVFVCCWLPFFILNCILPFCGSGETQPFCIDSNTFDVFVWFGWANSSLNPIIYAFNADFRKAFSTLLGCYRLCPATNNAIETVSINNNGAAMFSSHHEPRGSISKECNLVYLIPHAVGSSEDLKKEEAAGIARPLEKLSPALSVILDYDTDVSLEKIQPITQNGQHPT
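Kinetic fluorescence of a calcium dye serves as the read-out. D1-expressing Hek293 Trex cells, induced overnight at 30 C, are exposed to compound for 180 s before an EC80 dopamine addition, then read 180 s further.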
DRD3 agonist: qHTS of D3 Dopamine Receptor Agonist: qHTS; D3R DiscoveRx beta-arrestin cells, luminescence, 90 min; max activation, %; hit rate 0.58% among 410,000; AID 652048, 2013; in the data active = max activation above about 30%
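Cells at 1500/well, incubated overnight, then treated with pinned compounds (dopamine as control) for 90 min at 37 degrees C. DiscoveRx reagent added for 30 - 60 minutes at room temperature; luminescence read.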
D1 potentiator: Potentiators of Human D1 Dopamine Receptor: qHTS; AID 504651, 2011; HEK293 TREx D1 cells, calcium flux, dopamine EC20 potentiation; hit rate 0.036% among 360,000; D(1A) dopamine receptor (Homo sapiens), P21728; potentiation, % at 10 µM; in the data active = potentiation above about 30%
D3 antag: qHTS of D3 Dopamine Receptor Antagonist: qHTS; D(3) dopamine receptor (Homo sapiens), P35462; D3R cells, DiscoveRx beta-arrestin luminescence, antagonist mode; hits give low values; max response, negative = inhibition, %; hit rate 2.5% among 360,000; in the data active = max response below about -50%; inconclusive = no clear call, values can overlap the other calls
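Cells plated overnight at 1500 cells/well, then exposed to library compounds with dopamine controls for 90 minutes at 37 degrees C. DiscoveRx reagent added for 30–60 minutes at room temperature; luminescence read, quantitative HTS format.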
D1 agonist: Allosteric Agonists of the Human D1 Dopamine Receptor: qHTS; HEK293 T-REx D1 cells, calcium flux, agonist mode; D(1A) dopamine receptor (Homo sapiens), P21728; hit rate 1% among 360,000; activation, % at 2 µM; in the data active = activation above about 30%
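Inducible HEK293 T-REx D1 cells, force-coupled to calcium signalling, were plated at 4000 cells/well with tetracycline and held overnight at 30 C. After no-wash calcium dye loading, compound-evoked calcium rise over 180 s flagged agonists.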
Hits are given with their value; - = inactive; ? = inconclusive; . = no result shown. Most compounds without a hit are left out; they make up all but 6% or so of the library.

SMILES	D1 antagonist	DRD3 agonist	D1 potentiator	D3 antag	D1 agonist
CCCS(=O)(=O)N1CCC(C(=O)NCCN2CCC(Cc3ccccc3)CC2)CC1	-	-	-	-56.5	-
CC(NCc1ccc(S(N)(=O)=O)cc1)C(=O)Nc1ccc([N+](=O)[O-])cc1Cl (centres undefined)	-30	-	-	-	-
CCOCCCNC(=O)C(c1ccc(Cl)cc1)N1CCC2(CC1)OCCO2 (centres undefined)	-	-	-	-55	-
Cc1ccc(-c2nnc(Nc3ccc(Br)cc3)c3ccccc23)cc1S(=O)(=O)N1CCOCC1	-	-	-	.	-
CC(=O)Oc1c(/C=C(\C#N)C(N)=O)[nH]c2ccccc12	-	-	-	?	53
COc1ccccc1-[n+]1c(C)cc(/C=C2\Sc3ccccc3N2C)cc1C	-	-	-	-	41.8
CCC(c1nnnn1-c1ccc2c(c1)OCCO2)N1CCN(C/C=C/c2ccccc2)CC1 (centres undefined)	.	66.1	.	-	.
Cc1ccc(-c2oc3ccccc3c(=O)c2O)cc1	-	-	-	-	30.2
CCOC(=O)C1CCCN(CCC(=O)Nc2ccc(Br)cc2)C1 (centres undefined)	-	-	-	-50.3	-
O=C(Cn1c2[n+](c3ccc(C(F)(F)F)cc31)CCCCC2)c1ccc2c(c1)OCCO2	-	-	-	?	-
CCOC(=O)C1(Cc2ccccc2C(F)(F)F)CCN(C(C)CCn2cccn2)CC1 (centres undefined)	-	-	-	-50	-
CS(=O)(=O)c1ccc2nc(NC(=O)CCNC(=O)c3ccc(Cl)cc3)sc2c1	-47	-	-	-	-
C=CCC(Nc1ccccc1)C12C=CC(O1)C(C(=O)OC)=C2C(=O)OC (centres undefined)	-	-	-	-78	-
CC(C)c1ccc(NC(=O)c2ccc(=O)n(Cc3ccccc3)c2)cc1	.	-	-	.	-
CC1CCN(C(=O)Cn2cc(SCc3ccccc3)c3ccccc32)CC1	-	-	-	.	-
N#CC(C#N)=C1C=CC=CN1/C(=C\c1ccco1)C(=O)c1ccc(Br)cc1	-48.4	-	-	-98.8	-
CC(=O)N1CCc2c(sc3c2c(=O)n(-c2ccccc2C)c(=O)n3CC(=O)Nc2ccccc2)C1	-	-	-	.	-
COc1cc(CCCN2C(=O)C(=O)NC[C@@H]2c2ccccc2)cc(OC)c1OC	-	-	-	-	-
Clc1ncccc1-c1nc2ccccc2s1	-	-	-	-	-
CCCOc1ccc(C(=O)OCC(=O)NCCc2ccc(OCC)c(OCC)c2)cc1OC	-	-	-	-	-
Cc1ccc(C)c(N2CCN(CCCNC(=O)c3cnn(-c4ccccc4)c3C3CCN(C(=O)OC(C)(C)C)CC3)CC2)c1	-42	-	-	.	-
O=C(COC(=O)c1ccc([N+](=O)[O-])o1)NCCCc1ccccc1	.	-	.	-51	.
O=c1nc(/C=C/c2ccc(-c3ccc(F)cc3)o2)cc(C(F)(F)F)[nH]1	-	.	-	.	98.3
COC(=O)Nc1ccc(SCC(=O)c2ccc(Cl)cc2)cc1	-32	-	-	-	-
CCc1cccc2c(-c3ccccc3)nc(SCC(=O)Nc3ccccc3OC)nc12	-	-	-	.	-
SMILES	D1 antagonist	DRD3 agonist	D1 potentiator	D3 antag	D1 agonist
O=C(Cn1c(-c2cccs2)cc2ccccc21)NCCCN1CCN(c2ccc(F)cc2)CC1	-	-	-	.	-
Cc1ccc(-c2cc(C(=O)Nc3cc(C)ccc3O)no2)cc1	-	-	-	-	-
Cc1cc(C)c(S(=O)(=O)NCCC2CCCN2C)c(C)c1 (centres undefined)	-30.5	-	-	-	-
O=C(Cc1csc(Nc2nc(=S)[nH]c3ccccc23)n1)NCc1ccc(Cl)cc1	-97	-	-	-	-
CC(C)(C)SCCNC(=O)/C=C/c1ccc([N+](=O)[O-])cc1	-36	-	-	-	-
Cc1nc2ccc(NS(=O)(=O)c3ccc(Br)cc3)cc2s1	-	-	-	-	-
O=C(CCCCCCCCC#CI)Oc1ccccc1	.	-	.	.	.
O=C(CCN1C(=O)/C(=C\c2cccs2)SC1=S)Nc1nccs1	-	-	-	-51.8	-
COc1ccccc1NS(=O)(=O)c1ccc(C(=O)N2CCCC(C(F)(F)F)C2)cc1 (centres undefined)	-	-	-	-	-
O=C(CCCN1C(=O)C(c2ccccc2)Oc2cccnc21)Nc1cccc(F)c1 (centres undefined)	-44.1	-	-	-	-
COCCNC(=O)CN(c1ccccc1OC)S(C)(=O)=O	-30	-	-	-	-
CC(C)(C)C(=O)OCC(=O)[C@H]1CC[C@H]2[C@@H]3CCC4=CC(=O)CC[C@]4(C)[C@H]3CC[C@]12C	.	-	.	.	.
O=C(Nc1ccccc1SC(=O)c1ccccc1)c1ccccc1	.	-	.	-	.
Cc1ccc(C2CC2c2n[nH]c(=S)n2-c2ccc(C)cc2)cc1 (centres undefined)	.	-	-	-	-
CNc1cncc(-c2cc(C)c(O)c(C)c2)n1	.	76	.	-	.
CC(Sc1ccc2c(c1)OCCO2)C(=O)Nc1ccc2c(c1)OCO2 (centres undefined)	-	-	-	-	-
CC(C)c1ccc(NC(=O)C2Cc3ccccc3N2C(=O)c2ccccc2)cc1 (centres undefined)	-	-	-	.	-
COc1cc(NC(=O)CCCc2nnc3n(CC(C)C)c(=O)c4sccc4n23)cc(OC)c1	-	-	-	.	-
CC1CCCCC1NC(=O)c1nn(C)c(=O)c2ccccc12 (centres undefined)	-32	-	-	-	-
CCN(Cc1ccccc1)C(=O)c1cc2ccc3cccnc3c2[nH]1	-	-	-	.	-
CC(C)NCC#CCOc1ccc(Cl)cc1	-	-	-	-	-
CCOC(=O)C1(N(CC)CC)Sc2cc(C)ccc2NC1=O (centres undefined)	-	-	-	-	-
COC(=O)C(=C/C(C)=C/c1cccnc1)C(=O)OC	-	-	-	-51.8	-
Cc1ccc(S(=O)(=O)N2CCOCC2)cc1NC(=O)CNCc1ccccn1	-	52	-	-	-
COc1ccc(C(=O)C(C)OC(=O)CCN2C(=O)C3CC=CCC3C2=O)cc1 (centres undefined)	-35	-	-	-	-
SMILES	D1 antagonist	DRD3 agonist	D1 potentiator	D3 antag	D1 agonist
O=C(O)CSCC(=O)NCc1c(Cl)cccc1Oc1ccccc1	-	-	-	-	-
O=[N+]([O-])c1ccc(/C=C/C2=NN(c3ccccc3)C(c3ccco3)C2)cc1 (centres undefined)	-67.6	-	-	-	212.8
COc1cc(OC)cc(C(=O)N2CCC(N3CCN(c4ccccc4OC)CC3)CC2)c1	-	-	-	-53	-
Cc1cc(N)c2cc(NC(=O)/C=C/c3ccccc3Cl)ccc2n1	-	-	-	-83	-
Cc1cc(-c2ccc(S(=O)(=O)Nc3ccccc3F)s2)on1	-	-	-	.	-
CCc1cccc(C)c1NC(=O)Cn1cc2c(n1)CCCC2	-	-	-	.	-
Cc1nnc(-c2ccccc2)c(=O)n1/N=C/c1c(O)ccc2ccccc12	-	-	-	-	113
Cc1ccccc1-n1c(C)nnc1SCc1nc2ccccc2s1	-	-	-	-	-
